From PubChem BioAssay (NCI) come the findings set out here.

The panel holds about 83,000 compounds, 20% with a hit somewhere; the sample as a whole holds those more often.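 Values shown are percent growth following 48 h exposure of cells in 96-well plates to a single concentration of compound; below 10 was considered active.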 Values without a mark were called inactive. Activity calls are given as the source filed them.

The subject of the assay is SF-268 CNS. Nature of the assay: NCI-60 one-dose screen, 48 h (100 = growth as untreated, 0 = no growth, -100 = all killed). As to conditions: 10 µM.
Consider `CCOC(=O)c1sc2ncnc(Nc3ccc4c(cnn4C(=O)Nc4ccccc4)c3)c2c1C`, for which the growth is 66.2%.

For `CCOC(=O)c1cc(C(=O)c2ccc(Cl)cc2)n2ccc(-c3cc[n+](CC(=O)c4ccc(OC)cc4)cc3)cc12`, the growth was 78.5%.

Consider `CC(CN(C)C)Oc1ccc(OC(C)CN(C)C)c2c1C(=O)c1ccccc1C2=O` (stereo not given), for which the growth was 47.8%.

For `N#Cc1c(-c2ccc(Cl)cc2)n(O)c2ccccc12`, the growth was 32.5%.

For `C=CCN(CC=C)C(=O)[C@H](CC)[C@@H]1CC[C@@H](C)[C@@H]([C@H](C)[C@@H](O)[C@@H](C)C(=O)[C@H](CC)C2O[C@]3(C=CC(=O)[C@]4(CC[C@@](C)([C@H]5CC[C@](O)(CC)[C@H](C)O5)O4)O3)[C@H](C)C[C@@H]2C)O1` (stereo not given in full), the growth is 58.9%.

In the case of `COc1cc(C2C(C#N)=C(N)Oc3cc(O)ccc32)cc(OC)c1OC` (stereo not given), the growth was 50.4%.

Consider `O=C(CI)OCC(COC(=O)CI)OC(=O)CI`, for which the growth was 93.2%.

With `Cc1ccc(C(=O)C2C(=O)C3CCC2C3)cc1` (stereo not given), the growth was 108%.

For `CCc1ccc(C2=NN(c3ccc(S(C)(=O)=O)cc3)C(=O)CC2)cc1`, the growth is 42.8%.

Regarding `CC(C)(C)c1ccc(S(=O)(=O)Oc2ccc(NC(=O)C3CCCCC3)cc2)cc1`, the growth was 70.6%.

For `N#CC1=CC2CN(Cc3ccccc3)C1C1C(=O)N(c3ccccc3)C(=O)C21` (stereo not given), the growth is 107%.

Regarding `CN(C)CCCOc1ccccc1NC1=C(Cl)C(=O)C(Nc2ccccc2OCCCN(C)C)=C(Cl)C1=O`, the growth was -88.1% (active).

`CCOC(=O)c1cc(C(=O)c2cc(OC)c(OC)c(OC)c2)n2c1ccc1c3cccnc3ccc12`: the growth was 69.9%.

Regarding `COc1cc2cc(Oc3ccc(NC(=O)c4ccccc4)cc3)c(C)nc2cc1OC`, the growth was 65.5%.

On to `COC(=O)c1cc2oc(/C=C3/SC(=S)N(N)C3=O)cc2n1Cc1ccccc1`, for which the growth was 46.4%.

For `CC[C@@H](C(=O)[C@@H](C)[C@@H](O)[C@H](C)[C@@H]1O[C@@H]([C@@H](CC)C(=O)N(CC)CC)CC[C@@H]1C)C1O[C@]2(C=CC(=O)[C@]3(CC[C@@](C)([C@H]4CC[C@](O)(CC)[C@H](C)O4)O3)O2)[C@H](C)C[C@@H]1C` (stereo not given in full), the growth is 46.4%.

For the compound `Cc1ccc(N=Nc2ccccc2)cc1`, the growth is 99.8%.

As for `COc1cc(-c2nn(-c3cccc(NC(=O)CCNc4ccc(N5CCOCC5)cc4)c3)cc2-c2ccncc2)ccc1Cl`, the growth is 31.8%.

Turning to `O=c1oc2c(cc1-c1ccc(F)cc1)C(O)Oc1ccccc1-2` (stereo not given), the growth is 81.4%.

In the case of `CCOC(=O)c1cc(C(=O)c2cc(OC)c(OC)c(OC)c2)n2ccc(-c3cc[n+](CC(=O)c4cc(OC)c(OC)c(OC)c4)cc3)cc12`, the growth is -14.5% (active).

For `CC(CN(C)C)Oc1ccccc1NC1=C(Cl)C(=O)C(Nc2ccccc2OC(C)CN(C)C)=C(Cl)C1=O` (stereo not given), the growth is -81.8% (active).

With `O=C(CCCSc1nc(-c2ccc(Cl)cc2)cc(-c2ccc(Cl)cc2)n1)NO`, the growth is 11.6%.

On to `CC[C@@H]1NC(=O)[C@H]([C@H](O)[C@H](C)C/C=C/c2ccc(CN3C(=O)CCCC3=O)cc2)N(C)C(=O)[C@H](C(C)C)N(C)C(=O)[C@H](CC(C)C)N(C)C(=O)[C@H](CC(C)C)N(C)C(=O)[C@@H](C)NC(=O)[C@H](C)NC(=O)[C@H](CC(C)C)N(C)C(=O)[C@H](C(C)C)NC(=O)[C@H](CC(C)C)N(C)C(=O)CN(C)C1=O`, for which the growth was 63.1%.

In the case of `CCNc1nc(C(F)(F)F)nc2c1sc(=S)n2-c1ccccc1`, the growth was 105%.

`COc1cc2c3c(n(C4CCN(C)CC4)c(=O)c2cc1OC)-c1cc2c(cc1C3=O)OCO2`: the growth is 50.5%.

For `Cc1cc(C)nc(NS(=O)(=O)c2ccc(Nc3nc4nc(NCc5ccccc5)nc(-c5ccc(O)cc5)c4c(=O)[nH]3)cc2)n1`, the growth was 27.8%.

As for `Oc1ccc(/C=N/N=C2c3ccccc3-c3ccccc32)c(O)c1`, the growth was 83.1%.

Consider `CN1CCN(CC(=O)Nc2cccc(-n3cc(-c4ccncc4)c(-c4ccc(Cl)c(O)c4)n3)c2)CC1`, for which the growth is 47.7%.

Take `CNS(=O)(=O)Oc1ccc(-c2ccc3occc3c2)cc1`: the growth was 102%.

Take `Cc1n[nH]c(C)c1N=Nc1cccc2c1C(=O)c1ccccc1C2=O`: the growth was 96.5%.

In the case of `Clc1ccc(C2=NN=C3C(Cc4ccccc4)=Nc4ccccc4N3C2)cc1`, the growth is 66.7%.

In the case of `CCOC(=O)N/N=C/c1ccc(OC)c(OC)c1`, the growth was 127%.

As to `COc1cc(-c2nn(-c3cccc(NC(=O)NCCNC(=O)c4ccccc4)c3)cc2-c2ccncc2)ccc1Cl`, the growth was 27.7%.

Consider `CCOC(=O)c1cc(C(=O)c2cc(OC)c(OC)c(OC)c2)n2ncc3ccccc3c12`, for which the growth is 84%.

Regarding `NC1=CC(=O)C(=O)c2cccnc21`, the growth is 90.4%.

With `COc1ccc(Cl)cc1Nc1nc(C(F)(F)F)ccc1C(=O)N/N=C/c1cc(OC)c(OC)c(OC)c1`, the growth is 8.43% (active).

On to `COc1ccc(C(c2ccc(OCCN(C)C)cc2)c2cc3ccccc3c3ccccc23)cc1` (stereo not given), for which the growth is 67.3%.

For the compound `COc1cc(C(=O)/C=C/c2c[nH]c3ccccc23)cc(OC)c1OC`, the growth was 20.3%.

As for `CC(C)(C)OC(=O)CC(S(=O)(=O)c1ccccc1)S(=O)(=O)c1ccccc1`, the growth was 102%.

Regarding `CC(C)(C)OC(=O)CN1CCc2c(sc3ncnc(N/N=C/c4cccc5ccccc45)c23)C1`, the growth was 60.2%.
